Screening data (PubChem)
FXN GAA850 act – activators of GAA850 frataxin (FXN) promoter; activation, % at 6 µM; HEK293 lucGAA850 FXN promoter luciferase reporter, 24 h; percent of 10 µM SAHA response; 360,000 tested, 0.56% active;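 active = activation above the average of all compounds screened plus 3 SD, cutoff fixed separately per campaign, cut at about 7.5% in these data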;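 note: 0% = DMSO wells and 100% = 10 µM SAHA wells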
NR0B1 inh – NR0B1 (DAX1) inhibition | P51843 | HEK293 Gal4-DAX1 luciferase reporter, luminescence | inhibition, % at 6.75 µM | 340,000 tested, 0.99% active | AID 504766;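 active = inhibition above the mean over all tested compounds plus 3 SD, cut at about 4.2% in these data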;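 note: 0% = DAX1-transfected cells with DMSO and 100% = empty-vector control cells with DMSO; inhibition shows as a rise in luminescence from relieved DAX1 repression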
HSF1 inh – HSF1 inhibition; NIH3T3-HGL HSE-luciferase, MG132-induced, luminescence 8 h; hits give low values; activity change, negative = inhibition, % at 7.5 µM (by protocol); 300,000 tested, 0.77% active; AID 2098;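 active = more than half of replicate wells show activity change below -50%, luminescence cut by over half; inconclusive = some wells, but at most half, below -50%; inactive = no replicate well below -50%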;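 note: luciferase reports HSF-1 transcriptional activity via heat shock element; 0% = median of DMSO wells and -100% = zero luminescence signal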
HSP90 refold inh – HSP90 refolding inhibition in rabbit reticulocyte lysate; 290,000 tested, 0.91% active; luciferase refolding luminescence, 3 h; inhibition, % at 5.6 µM;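 active = inhibition above the screen-wide mean plus 3 SD, computed separately per campaign, cut at about 16% in these data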;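 note: 0% = DMSO wells and 100% = 60 µM geldanamycin wells; inhibitors lower the luminescence because luciferase stays unfolded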
AHR act – activators of human aryl hydrocarbon receptor; AHR-responsive luciferase reporter cells, luminescence; activation, % at 5 µM; 320,000 tested, 2.5% active; AID 2796; in the data active = activation above about 47%;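 note: 0% = vehicle wells and 100% = reference agonist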
Target sequence (P35869 whole entry, looked up): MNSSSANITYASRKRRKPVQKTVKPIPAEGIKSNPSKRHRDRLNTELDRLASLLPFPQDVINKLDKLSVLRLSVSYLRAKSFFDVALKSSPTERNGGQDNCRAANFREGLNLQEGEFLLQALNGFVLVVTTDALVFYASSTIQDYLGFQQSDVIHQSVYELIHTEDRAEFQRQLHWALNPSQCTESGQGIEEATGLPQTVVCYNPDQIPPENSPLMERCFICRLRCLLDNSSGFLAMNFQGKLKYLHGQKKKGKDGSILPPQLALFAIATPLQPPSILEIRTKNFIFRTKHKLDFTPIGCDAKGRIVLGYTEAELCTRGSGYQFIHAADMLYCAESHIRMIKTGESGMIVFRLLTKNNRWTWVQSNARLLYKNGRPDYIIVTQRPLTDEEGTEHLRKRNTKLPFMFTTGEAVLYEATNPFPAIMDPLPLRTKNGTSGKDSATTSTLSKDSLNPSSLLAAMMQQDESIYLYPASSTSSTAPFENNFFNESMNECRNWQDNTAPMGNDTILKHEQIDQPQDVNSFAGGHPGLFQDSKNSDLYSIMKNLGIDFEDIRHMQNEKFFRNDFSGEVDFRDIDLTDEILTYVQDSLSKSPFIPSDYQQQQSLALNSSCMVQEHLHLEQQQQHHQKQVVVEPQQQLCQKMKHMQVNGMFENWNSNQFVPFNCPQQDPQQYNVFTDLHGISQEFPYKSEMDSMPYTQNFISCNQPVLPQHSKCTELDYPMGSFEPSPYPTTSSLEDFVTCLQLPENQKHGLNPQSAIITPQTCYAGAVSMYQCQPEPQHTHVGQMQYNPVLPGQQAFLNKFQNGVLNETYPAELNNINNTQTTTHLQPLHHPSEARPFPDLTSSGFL
HSF1 activator – increases HSF-1 driven luciferase reporter signal; NIH3T3-HGL HSF-1 luciferase reporter, MG132, 8 h; 100% = twice DMSO control signal; activation, % at 9 µM; 300,000 tested, 1.7% active; AID 504408;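 active = mean replicate activation of at least 50% with a set share of replicates each reaching 50%; inconclusive = only one of those two conditions met; inactive = mean below 50% and too few replicates reaching it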;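 note: 0% = median of the neutral control wells and 100% = twice that signal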
* hit, by the source's call; ? = inconclusive; · = no result shown. In the library only some 5.9% were active in any assay of this set; here they are far more common.

SMILES | FXN GAA850 act | NR0B1 inh | HSF1 inh | HSP90 refold inh | AHR act | HSF1 activator
Cc1cc(C(=O)Nc2ccc3c(c2)OCCO3)nn1C(C)(C)C | 6.0 | 5.7* | 28.5 | 4.3 | 4.2 | 32.0
COCCN1C(=O)NC(=O)/C(=C\c2ccc(F)cc2)C1=O | 0.6 | -0.2 | -4.4 | 0.4 | 1.5 | 5.2
CCN1C(=O)NC(=O)/C(=C/c2cc(C)n(-c3sc(C)c(C)c3C#N)c2C)C1=O | 2.8 | -0.2 | -56.3* | -0.3 | -2.4 | -68.2
O=[N+]([O-])c1ccc(N2CCCC2)c2ccncc12 | -0.1 | -1.4 | -60.5* | -8.8 | 9.9 | -68.3
O=C1CCCC2C3CCCN4CCCC(CN12)C34 (configuration not stated) | 1.9 | 1.6 | 1.2 | -1.9 | 0.8 | 5.1
Cc1nn(Cc2ccccc2Cl)c(C)c1C(=O)OCC(=O)N1CC(C)OC(C)C1 (configuration not stated) | 0.3 | 0.8 | -2.5 | 0.6 | 52.1* | -11.0
O=C1NC(=S)N(c2ccc(Br)cc2)C(=O)/C1=C/N1CCN(C(=O)c2ccco2)CC1 | 1.2 | 4.7* | -8.9 | 0.8 | 8.9 | -6.9
CCN(CC)c1ccc(/C=C/[N+](=O)[O-])cc1 | 0.4 | -2.7 | 34.3 | 7.5 | 3.2 | ?
Cc1ccccc1N1CCN(C2CCCN(C(=O)Cc3c(C)noc3C)C2)CC1 (configuration not stated) | 2.5 | 0.7 | -2.9 | -5.4 | -0.3 | 4.2
O=C1NC(=S)N(c2ccccc2)C(=O)/C1=C/c1ccco1 | 1.6 | 1.5 | -6.3 | 6.6 | 5.3 | 11.3
CC1=CC2OC3CC4OC(=O)C=CC=CC(C(C)O)OCC(O)C(C)CC(=O)OCC2(CC1O)C4(C)C31CO1 (configuration not stated) | -15.1 | -6.7 | · | · | · | ·
CN(C)C(=O)OCc1n(C)cc[n+]1C | 0.5 | 1.5 | -11.2 | 0.3 | -1.6 | -8.5
CN1C(=O)C(=Cc2c(OCc3cnc(Cl)s3)ccc3ccccc23)C(=O)N(C)C1=O | 5.2 | 2.0 | 54.0 | -0.7 | 8.3 | 60.9*
CC(C)CC(C)N (configuration not stated) | -0.5 | -0.2 | · | · | -1.1 | ·
CCn1c(=O)cc(OCC(=O)N2CCC3(CC2)OCCO3)c2ccccc21 | 2.2 | 4.4* | 2.8 | -1.8 | 27.9 | 15.7
CCC(=Nc1ccc(OC)cc1OC)c1c(O)n(C)c(=O)n(C)c1=O | 1.3 | -0.3 | -1.9 | 1.1 | 10.4 | -7.1
CC(=O)OC1C(=O)OCC23CCC4(C)OC4C2OC2CC(OC(=O)C=CC=CC(=O)OCCC1C)C3(C)C21CO1 (configuration not stated) | -14.7 | -6.7 | 92.2* | · | · | 92.2*
CCC(=Nc1cccc(C(F)(F)F)c1)c1c(O)n(C)c(=O)n(C)c1=O | -0.5 | 4.5* | 1.6 | -0.9 | -0.4 | -3.8
C1CCC(NC2CCCCC2)CC1 | 0.1 | 0.6 | · | · | 8.0 | ·
O=C1NC(=O)C(CCc2ccncc2)(CCc2ccncc2)C(=O)N1Cc1ccccc1 | 0.5 | -0.4 | -70.8* | 4.1 | 5.5 | -77.9
CC1(C)CN=C(NCc2ccccc2)S1 | 1.9 | 1.1 | 1.7 | 22.9* | 0.7 | -4.6
CN1CCN(c2ccc([N+](=O)[O-])c(NCc3ccco3)c2)CC1 | 2.9 | -0.5 | 12.7 | -2.9 | 63.3* | 23.5
CN1CCN(c2ccc([N+](=O)[O-])c3cccnc23)CC1 | 4.4 | -0.8 | -57.0* | 2.6 | 0.3 | -67.4
S=C1CN=C(c2ccccc2)c2cc(Cl)ccc2N1 | -0.8 | 0.1 | 32.3 | 1.0 | -1.1 | 65.0*
CC1(C)CN=C(Nc2nc3ccccc3s2)S1 | 1.1 | 3.4 | 24.7 | 11.6 | 25.4 | 53.6*
SMILES | FXN GAA850 act | NR0B1 inh | HSF1 inh | HSP90 refold inh | AHR act | HSF1 activator
O=[N+]([O-])c1ccc(N2CCNCC2)cc1NCc1ccco1 | 2.5 | -0.1 | 1.7 | -0.4 | 70.7* | 35.6
O=c1[nH]c(=O)n(-c2ccc(Br)cc2)c(O)c1C=NCCN1CCCCC1 | 1.5 | 6.4* | -2.2 | -2.3 | -0.8 | -6.5
CC(=O)N(C)CC#CCN1CCCC(CO)C1 (configuration not stated) | -2.2 | 2.7 | 0.5 | · | -1.7 | -10.7
Cc1cc(C(=O)Nc2ccccc2)nn1C(C)(C)C | 2.8 | 2.7 | 17.7 | 4.1 | -3.9 | ?
Cn1c2ccccc2c2cnn(CC(=O)N3CCC4(CC3)OCCO4)c(=O)c21 | · | · | -56.1* | 2.0 | 3.5 | -63.9
Cc1cccc(-n2c(O)c(C=NCCN3CCCCC3)c(=O)[nH]c2=O)c1 | 0.6 | 0.2 | -11.5 | -0.9 | -1.5 | -27.3
COc1cc2c(cc1OC)C13CCN4CC5=CCOC6CC(=O)N2C1C6C5CC43 (configuration not stated) (tested in a mixture with another compound) | 0.8 | 1.2 | -1.4 | 0.5 | 4.0 | -2.6
CC(=O)C1CCC2C3CC(O)C4CC(O)CCC4(C)C3CCC12C (configuration not stated) | 1.1 | 1.5 | · | · | · | ·
CC(=Nc1ccccc1N)c1c(O)n(C)c(=O)n(C)c1=O | 5.9 | 4.5* | 5.5 | -3.5 | 8.2 | -6.2
CCN(CC)P(c1n(C)cc[n+]1C)N(CC)CC | 0.2 | 6.2* | -2.9 | -0.4 | 9.2 | -8.9
COc1cc(/C=C/[N+](=O)[O-])ccc1O | 4.4 | 0.8 | 233.5 | 3.5 | 1.5 | 274.5*
CN(C)C(=O)Oc1cccc(-c2cn3cc(Cl)ccc3n2)c1 | 1.8 | -0.9 | 19.5 | 5.5 | 8.1 | 30.2
CCOC(=O)c1c(-n2c(C)cc(/C=C3/C(=O)NC(=O)N(CC)C3=O)c2C)sc2c1CCCC2 | 0.2 | -0.5 | -10.7 | -0.8 | -1.9 | -10.1
O=C(C(=O)N1CCOCC1)c1cn(Cc2ccc(F)cc2)c2ccccc12 | -0.9 | 1.1 | -0.9 | 1.9 | -2.4 | -4.1
O=C1NS(=O)c2cc([N+](=O)[O-])cc([N+](=O)[O-])c21 (configuration not stated) | -0.8 | 1.6 | 15.8 | -1.7 | 1.2 | -0.1
CC(C)C(=O)Nc1ccc(S(=O)(=O)N2CC3CC(C2)c2cccc(=O)n2C3)cc1 (configuration not stated) | 1.7 | -1.3 | -5.6 | -2.8 | -2.3 | 0.0
CCCCc1nc2ccccc2c(=O)n1-c1ccccc1O | 3.0 | -0.1 | 0.8 | 7.2 | 73.0* | -4.0
C/C(=N\Nc1cccc2ccccc12)c1c(O)n(Cc2ccccc2)c(=O)[nH]c1=O | 0.3 | -1.4 | 5.7 | -0.3 | 50.6* | -6.9
CN(C(=O)COC(=O)c1cn(C)c2ccccc12)C1CCCCC1 | 0.9 | -0.5 | · | · | 4.2 | ·
Cc1ccc2c(c1N)C(=O)c1ccccc1C2=O | 5.2 | 1.4 | · | · | 72.6* | ·
CCCCn1c(NC(=O)c2ccco2)c(C(=O)OCC)c2nc3ccccc3nc21 | -3.3 | -0.7 | 58.4 | 7.8 | 3.2 | 70.9*
